# In the library only some 5.6% were active in any assay of this set; here they are far more common.
# Gal4-VP16 FLuc = VP16 counterscreen qHTS for inhibitors of ROR gamma transcriptional activity; Drosophila S2 Gal4-VP16 UAS-luciferase, luminescence, 20 h; Potency, µM (doses to about 53.6 µM), for inactives: at the highest dose activity, negative = inhibition, actives largely listed as inhibitors; hit rate 3.5% among 310,000; AID 2546, 2010;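 also: Gal4-VP16 expression switched on by copper sulfate through the metallothionein promoter; potency is read from the fitted curve at half-maximal effect; nearly all actives have a fitted effect of over 50% in size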
# RORg inh = qHTS for inhibitors of ROR gamma transcriptional activity | Nuclear receptor ROR-gamma (Mus musculus), P51450 | Drosophila S2 Gal4-RORgamma UAS-luciferase reporter, 20 h | Potency, µM (titrated, usually from 53.6 µM), for inactives: top-dose activity change, negative = inhibition, hits mostly inhibitors | hit rate 5.4% among 310,000 | AID 2551, 2010; also: potency is read from the fitted curve at half-maximal effect; nearly all actives have a fitted effect of over 60% in size
#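 Drosophila S2 cells stably expressing Gal4-DBD/mouse RORγ fusion under metallothionein promoter plus UAS-luciferase; compound 1 h, then 700 uM CuSO4 induction for 20 h at ambient temperature; inhibition read as reduced luminescence.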
# CtBP-E1A inh = qHTS Assay for Inhibitors of the CtBP/E1A Interaction | CtBP / adenovirus E1A interaction (AlphaScreen) | AlphaScreen GST-E1A/His-CtBP binding, 1536-well; hits give low values | activity change, % (concentration not given with the values) | hit rate 0.49% among 340,000 | AID 651724, 2012; in the data active = activity change below about -65%; inconclusive = mostly about -30% to -63%
#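 Protein mix (5X: 125 nM each GST-E1A, His-CtBP) was incubated with pinned compound 2 h at 37 deg C in dark, in 50 mM Tris pH 8.0 buffer with 300 mM NaCl. Glutathione donor and nickel acceptor beads followed; AlphaScreen signal read after 1 h.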
# PKM2 act = qHTS Assay for Activators of Human Muscle isoform 2 Pyruvate Kinase; purified PKM2, Kinase-Glo ATP luminescence, activation; response scale: 0% is enzyme alone, no compound; Potency, µM (doses to about 57.5 µM), for inactives: at the highest dose activation, actives largely listed as activators; hit rate 0.34% among 260,000; AID 1631, 2009; also: potency is read from the fitted curve at half-maximal effect; nearly all actives have a fitted effect of over 55% in size
# Target sequence (P14618 whole entry, looked up, canonical isoform): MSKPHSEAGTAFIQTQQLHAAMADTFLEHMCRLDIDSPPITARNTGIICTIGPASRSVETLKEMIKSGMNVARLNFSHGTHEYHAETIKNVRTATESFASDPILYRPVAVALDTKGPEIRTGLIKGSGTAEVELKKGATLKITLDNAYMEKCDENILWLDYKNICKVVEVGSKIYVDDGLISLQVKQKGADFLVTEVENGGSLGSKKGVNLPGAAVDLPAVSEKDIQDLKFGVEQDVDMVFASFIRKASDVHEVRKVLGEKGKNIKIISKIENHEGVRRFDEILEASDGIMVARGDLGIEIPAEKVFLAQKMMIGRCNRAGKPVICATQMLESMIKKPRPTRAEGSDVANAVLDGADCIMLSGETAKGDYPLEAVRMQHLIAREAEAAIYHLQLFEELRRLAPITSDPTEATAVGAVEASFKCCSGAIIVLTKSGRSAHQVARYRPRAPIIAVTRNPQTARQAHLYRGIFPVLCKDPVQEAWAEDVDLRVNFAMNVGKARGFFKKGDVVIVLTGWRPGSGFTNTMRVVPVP
#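 Purified hPK-M2 (>95% pure) converted ADP (0.1 mM final) to ATP with 0.5 mM PEP in 50 mM imidazole pH7.2, KCl, MgCl2, Tween 20, BSA; 1 h at room temperature. ATP detected by Kinase-Glo luminescence.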
# Six1-Eya2 blk = qHTS Assay for Inhibitors of the Six1/Eya2 Interaction; AID 651725, 2012; hit rate 0.56% among 360,000; AlphaScreen GST-Six1/His-Eya2 binding, biochemical; hits give low values; activity change, % (no concentration beside the values); in the data active = activity change below about -65%; inconclusive = mostly about -30% to -63%
#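 GST-Six1 + His-Eya2 (5X stock: 250/500 nM); Tris pH 8.0, 300 mM NaCl, 0.05% BSA, 0.02% Tween 20; GSH donor/Ni acceptor beads; 1 h 37 °C dark; AlphaScreen readout.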
# Active calls of the source: *; ? = inconclusive; · = not tested or not shown; [ ] = another dose, or the depositor's remark. Unless noted, calls follow the shape of the dose curve; as a rule, active = well fitted curve in the direction sought with a large enough effect; inconclusive = small, poorly fitted or top-dose-only effect, or another doubt; inactive = no such curve, though single readings can be large; an effect the other way counts as inactive or inconclusive. % is scaled to controls: 0 for no effect and ±100 for the full control effect.
SMILES,Gal4-VP16 FLuc,RORg inh,CtBP-E1A inh,PKM2 act,Six1-Eya2 blk
COc1cc(/C=C/C(=O)c2c(O)ccc3c(C)cc(=O)oc23)ccc1O,?,13µM*,-14,9%,-11
Cc1ccc2[nH]c3c(N4CCN(Cc5ccc6c(c5)OCO6)CC4)ncnc3c2c1,10µM*,?,·,4%,·
COC(=O)CSc1nnc2n(-c3ccc(OC)cc3)c(=O)c3c4c(sc3n12)CCCCC4,1%,0%,1,11%,-1
Cc1ccc(CO/N=C/c2c(O)cc(C)oc2=O)cc1,-3%,30%,3,-8%,4
Cc1ccc(/C=C2\CCCC3=C2NC(=S)NC3c2ccc(C)cc2)cc1 (stereo not drawn),-26%,-43%,-11,0%,-3
COc1cnc(-c2ccccn2)nc1Sc1ccccc1Cl,10µM*,2.5µM*,?,1%,?
COc1ccc(NC(=O)Cn2c(=O)n(-c3ccc(CC(=O)NCc4ccco4)cc3)c(=O)c3ccccc32)cc1,4%,-16%,-6,-6%,-1
CCOC(=O)C1(C)CCN1C(=O)c1cc2ccccc2s1 (stereo not drawn),·,·,-5,·,-15
O=C(c1ccc2c(=O)n(C3CCCC3)c(=S)[nH]c2c1)N1CCc2ccccc21,3.2µM*,1µM*,11,1%,-3
CCC(=O)c1cn(CC(=O)Nc2cccc(C)c2C)c2ccccc12,16%,-6%[1.91 µM],-5,-1%,6
O=C(N/N=C/c1cccnc1)c1ccc2c(c1)OCCO2,14µM*,?,12,-12%,2
COc1ccc(C(=O)N/N=C/c2ccc(OC)c(CSc3ccccn3)c2)cc1,?,?,0,-1%,-4
CCNC(=O)N1CCC(c2nc3ccccc3s2)CC1,-10%,24%,0,·,3
Cc1cc(NS(=O)(=O)c2c(C(=O)N3CCOCC3)c(C)n(C)c2C)ccc1Br,-1%,12%,0,-10%,-2
Clc1ccc(-c2csc3ncnc(Cl)c23)cc1,-29%,11µM*,-4,4%,0
CC(C)CC(=O)NNC(=S)NCc1ccco1,-6%,?,-9,-1%,12
O=C(CSc1nc(Cc2ccccc2)nc2ccccc12)c1ccc2c(c1)OCCO2,?,6.3µM*,-22,-8%,-2
CCN(CC)c1ccc(/C=N\NC(N)=O)cc1,8%,?,-12,5%,-13
Cc1c(C(=O)N/N=C/c2cccs2)nc2ccccn12,-5%,14%,-6,-10%,-10
CCCCNC(=S)N/N=C/c1ccc(C#N)cc1,?,11%,-8,2%,19
Fc1cccc(Cl)c1Cn1nnc2c(NCc3ccccn3)ncnc21,4%,12%,-6,30%,-4
CCc1ccc(CNC(=O)c2ccc3nc(C4CCCCC4)oc3c2)nc1,11µM*,6.3µM*,·,-4%,·
Cc1ccc(NN2C(=O)C=C(c3ccc(Cl)cc3)C2=O)cc1,8.9µM*,7.1µM*,-3,9%,-1
O=C(Nc1nc(-c2ccccn2)cs1)C1CCCC1,?,8.9µM*,-8,0%,?
Cc1ccc2nc(/N=C(\N)NC(=O)NC3CCCCC3)nc(C)c2c1,7.1µM*,-67%,-8,-4%,-1
C=CCn1c(COc2ccccc2)nnc1SC(C)C(=O)N/N=C/c1cc(Cl)ccc1O (stereo not drawn),?,13µM*,?,-1%,?
CCCc1nc2ccccc2c(=O)n1/N=C/c1ccccc1O,10µM*,2.5µM*,15,-6%,?
Cc1c(CCO)c(=O)n(C)n1C(=O)c1ccc(F)cc1,-11%,-16%,-2,3%,4
CC(Nc1oc(-c2ccccc2)nc1-c1cccc2ccccc12)c1ccccc1 (stereo not drawn),-2%,27%,·,·,·
COc1ccc(OCc2cc(C(=O)NCc3nc(C)cs3)no2)c(Cl)c1,-1%,27%,6,2%,-1

# Screens deposited in PubChem BioAssay by National Center for Advancing Translational Sciences (NCATS).
